Compound activity deposited in PubChem by National Center for Advancing Translational Sciences (NCATS).
ELG1 repair inh: qHTS screen for small molecules that inhibit ELG1-dependent DNA repair in human embryonic kidney (HEK293T) cells expressing luciferase-tagged ELG1; HEK293T ELG1-luciferase reporter, luminescence, 16 h; DNA damage induced by 5-fluorouridine; Potency, µM (top dose mostly 46.1 µM), for inactives: at the top dose activity change, negative = inhibition, hits mostly inhibitors; actives 2.3% (n = 330,000); AID 504467, 2011; further: on the % scale 0 is the no-effect control and ±100 the full control effect; nearly all actives have a fitted effect of over 55% in size
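HEK293T cells expressing luciferase-tagged ELG1 (2,000/well) received 5-Fluorouridine plus compound or DMSO for 16 hr at 37 °C. Luciferase was read by ONE-Glo luminescence after 30 min at room temperature.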
Rab9 promoter act: qHTS Assay for Rab9 Promoter Activators | actives 2.8% (n = 320,000) | AID 485297, 2010 | Huh7 Rab9 promoter-luciferase reporter, luminescence, 24 h | Potency, µM (highest dose often 9.22 µM), inactives show top-dose activation, negative = inhibition, usual class: activators; further: % of control where 0% means no effect; nearly all actives have a fitted effect of over 60% in size
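Using Huh7 cells stably transfected with Rab9 promoter–luciferase, compounds were incubated 24 h at 37 °C, 5% CO2; luciferase luminescence was read 10 min after reagent addition.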
ELG1 genotox: qHTS screen for small molecules that induce genotoxicity in human embryonic kidney (HEK293T) cells expressing luciferase-tagged ELG1 | HEK293T ELG1-luciferase reporter, luminescence, 16 h | actives 1.3% (n = 330,000) | Potency, µM (series often up to 46 µM), for the others: at the top dose activity change, positive = activation, most hits filed as activators; further: % of control where 0% means no effect; nearly all actives have a fitted effect of over 60% in size
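Luminescence read-out: rising ELG1-luciferase signal, reflecting elevated ELG1 protein under genetic stress, flags genotoxic compounds. Cells were treated for 16 hr at 37 °C before ONE-Glo detection.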
SMN2 splice up: qHTS Assay for Enhancers of SMN2 Splice Variant Expression; HEK293 SMN2-luciferase splicing reporter, luminescence, 30-36 h; Potency, µM (titrated, usually from 46.1 µM), for the others: at the highest dose activity change, positive = activation, most hits filed as activators; actives 2.8% (n = 210,000); further: % of control where 0% means no effect; nearly all actives have a fitted effect of over 55% in size
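qHTS luciferase splicing reporter: luminescence rises when SMN2 exon 7 is included in transfected HEK293 cells. Compound exposure lasted 30-36 h at 37C, with 4.5 mM final sodium butyrate as control, followed by a ONE-Glo read.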
NPC1 prom act: qHTS Assay for NPC1 Promoter Activators; Huh7 NPC1 promoter luciferase reporter, 24 h; Potency, µM (highest dose often 9.22 µM), without a hit: top-dose activation, most hits filed as activators; actives 2.4% (n = 320,000); further: % of control where 0% means no effect; nearly all actives have a fitted effect of over 60% in size
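Readout is luciferase luminescence, reflecting NPC1 promoter activation in stably transfected Huh7 cells after 24 h compound exposure at 37 °C in reduced-serum medium with 10% FBS.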
FLuc modulator: qHTS profiling assay for firefly luciferase inhibitor/activator using purifed enzyme and Km concentrations of substrates (counterscreen for miR-21 project); Luciferin 4-monooxygenase (Photinus pyralis), P08659; purified FLuc, Km substrates, luminescence inhibition; Potency, µM (doses to about 57.5 µM), inactives show at the highest dose activity change, negative = inhibition, most hits filed as inhibitors; actives 6.9% (n = 360,000); AID 588342, 2011;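 further: plate controls were vehicle for no effect and reference inhibitor for full effect; nearly all actives have a fitted effect of over 55% in size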
Target sequence (P08659 whole entry, looked up): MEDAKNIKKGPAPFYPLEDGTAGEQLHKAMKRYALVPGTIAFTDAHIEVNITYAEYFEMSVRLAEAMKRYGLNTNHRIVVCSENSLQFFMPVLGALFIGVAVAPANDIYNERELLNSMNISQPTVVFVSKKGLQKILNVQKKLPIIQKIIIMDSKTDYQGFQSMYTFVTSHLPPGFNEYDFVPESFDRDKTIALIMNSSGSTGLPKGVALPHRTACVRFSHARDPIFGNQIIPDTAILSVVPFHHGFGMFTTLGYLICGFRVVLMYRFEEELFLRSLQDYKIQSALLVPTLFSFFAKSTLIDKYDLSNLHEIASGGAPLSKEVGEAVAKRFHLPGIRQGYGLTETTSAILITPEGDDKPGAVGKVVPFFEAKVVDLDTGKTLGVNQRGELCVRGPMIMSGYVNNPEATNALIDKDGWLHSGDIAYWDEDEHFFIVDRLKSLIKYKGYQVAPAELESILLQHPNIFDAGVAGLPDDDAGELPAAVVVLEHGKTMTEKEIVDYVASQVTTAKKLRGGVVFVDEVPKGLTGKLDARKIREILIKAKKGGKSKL
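Purified P. pyralis luciferase (10nM final) with 10uM D-luciferin and 10uM ATP (Km levels) in 50mM Tris acetate pH 7.5, 10mM Mg acetate, 0.01% Tween-20, 0.05% BSA; qHTS 6-point titration, ~60 µM downward; luminescence read.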
Numbers without * were called inactive; ? = inconclusive; / = no result shown; [ ] = another dose, or the depositor's remark. Shown are actives, neighbours in structure and some others; about 9.4% of the full set was active somewhere. The call rests on the fitted dose curve; in most records, active means well fitted curve in the direction sought with a large enough effect; inconclusive means small, poorly fitted or top-dose-only effect, or another doubt; inactive means no such curve, though single readings can be large; an effect the other way counts as inactive or inconclusive. Potency means the concentration at half of the fitted maximal effect.

SMILES	ELG1 repair inh	Rab9 promoter act	ELG1 genotox	SMN2 splice up	NPC1 prom act	FLuc modulator
COc1ccc(N(C)S(=O)(=O)c2cccc(C(=O)Nc3nc(C)c(C(C)=O)s3)c2)cc1	10µM*	4%	0%	/	2%	-17%
Cn1nc(CC(=O)Nc2cccc3ncccc23)c2ccccc2c1=O	7.3µM*	-21%	-9%	/	-3%	-11%
Cc1ccc(Cc2nc3ccccc3nc2SCC(=O)N2CCCCC2)cc1	/	/	/	/	/	-17%
O=C(NCC(c1cccs1)S(=O)(=O)c1cccs1)c1ccc(Cl)cc1 (centres undefined)	/	/	/	/	/	-12%
Nc1ccc2oc(C3CCCCC3)nc2c1	?	?	?	11µM*	?	24µM*
Cn1cccc1/C=C1/SC(=S)N(CC(=O)O)C1=O	3%	-2%	0%	79%	1%	?
COc1ccc2c(c1)CCc1c-2nc2ccccc2c1N1CCOCC1	6%	17%	4%	/	1%	5.4µM*
CCCCC(=O)Nc1cccc(NC(=O)c2ccc(Br)cc2)c1	-5%	4%	-1%	24%	4%	-1%
CCC(=O)Nc1ccc2nc(SCc3ccccc3)sc2c1	/	/	/	/	/	15µM*
O=C(CCCn1c(=S)[nH]c2cc3c(cc2c1=O)OCO3)N1CCN(c2ncccn2)CC1	15µM*	-9%	-7%	-13%	-6%	1%
Cc1ccc2nc(NC(=O)C3CCN(S(=O)(=O)c4cccnc4)CC3)sc2c1	16µM*	3%	-14%	-32%	-5%	-23%
Cc1ccc(NC(=O)C2CCN(S(=O)(=O)c3ccc4c(c3)CCCN4C(=O)C3CCC3)CC2)cc1	/	/	/	/	/	-10%
Cc1cc(C)cc(NC(=O)C(=O)NCc2ccccn2)c1	8%	-2%	1%	-5%	0%	5%
COc1ccccc1NC(=O)C1=C(C)Nc2nc(SCc3ccccc3)nn2C1c1cccnc1 (centres undefined)	/	/	/	6%	/	0%
C=CCn1c2ccccc2c(=O)c2cc(C#Cc3ccsc3)ccc21	20%	21%	10%	/	16%	0.67µM*
CN(C)c1ccc(C2C3CCCc4ccccc4C3=NN2C)cc1 (centres undefined)	?	3.2µM*	9%	/	?	19µM*
COc1ccccc1NC(=O)Cn1c(=O)n(Cc2cccs2)c(=O)c2cccnc21	/	/	/	3%	/	2%
CC(C)S	/	/	/	-1%	/	/
Cc1nn2c(-c3ccco3)ccnc2c1-c1ccc(Cl)cc1	/	/	/	-13%	/	5.4µM*
CC(C)(C)c1ccc(C(=O)n2cnc3ccccc32)cc1	?	2%	11%	/	-1%	3.4µM*
c1ccc(CNc2ncnc3nc[nH]c23)cc1	-14%	2%	-5%	-3%	1%	-2%
CCCc1nc2c(sc3nc4c(cc32)COC(C)(C)C4)c(=O)n1Cc1ccco1	0%	-3%	-3%	-17%	-2%	-1%
COc1ccc2nc(NC(=O)CSc3nnc4n3C(C)(C)Cc3ccccc3-4)sc2c1	7%	8%	?	-6%	-4%	6.7µM*
O=C(NC(=S)Nc1ccc2c(c1)OCO2)c1ccccc1	?	1.6µM*	?	20µM*	1.4µM*	3.8µM*
Cc1csc2c(N3CCCCC3)ncnc12	?	19%	10%	/	?	13µM*
SMILES	ELG1 repair inh	Rab9 promoter act	ELG1 genotox	SMN2 splice up	NPC1 prom act	FLuc modulator
COc1ccc2c(c1)CCc1c(C(=O)NC3CCCCC3)noc1-2	?	1.1µM*	?	7.1µM*	1.4µM*	1.3µM*
O=C(Nc1ccccc1N1CCCC1)c1cc2ccccc2o1	?	29%	1%	22µM*	?	7.6µM*
c1ccc(CN2CC[C@@H](CNc3ncnc4ccccc34)C2)cc1	/	/	/	-28%[9.22 µM]	/	/
O=C1/C(=C/c2ccccc2)Nc2ccccc21	-2%	2%	-1%	-24%	-3%	4.3µM*
O=C(CSc1nccn1-c1cccc(Cl)c1)Nc1cccc2ccccc12	/	/	/	/	/	-15%
CCN(CC)C(=O)COc1ccc2c(-c3ccccc3)cc(=O)oc2c1	-18%	-3%	0%	/	-5%	-7%
O=C1c2cccc3c(N4CCCCC4)ccc(c23)C(=O)N1CCO	?	?	?	10%	?	15µM*
S=C(NCCc1ccccc1)NC1CCC(NC(=S)NCCc2ccccc2)CC1 (centres undefined)	-12%	-3%	12%	23%	-3%	-1%
CN(C)CC(O)Cn1c2ccc(Br)cc2c2cc(Br)ccc21 (centres undefined)	/	/	/	-108%	/	/
COc1ccc(CNCc2ccc3c(c2)n(C)c(=O)n3C)cc1	/	/	/	/	/	0%
Oc1ccccc1Nc1ncnc2c1oc1ccccc12	?	6%	?	-1%	-3%	-2%
Cc1cc(C(=O)COC(=O)c2ccc3c(c2)NC(=O)CS3)c(C)n1CC1CCCO1 (centres undefined)	?	-4%	-1%	-13%	-5%	15µM*
O=C(N/N=C/c1ccccn1)c1cc([N+](=O)[O-])cc([N+](=O)[O-])c1	7%	-2%	6%	-4%	-3%	-8%
CCOC(=O)c1ccccc1NC(=O)c1cn(CC)c2nc(C)ccc2c1=O	?	0.79µM*	?	-42%	1µM*	3.4µM*
Clc1ccc(-c2cn3cc(Br)ccc3n2)cc1Cl	?	2.2µM*	0.82µM*	2.2µM*	4µM*	0.21µM*
CCc1ccc(C(=O)CSc2nnc(C3CC3)n2C2CC2)cc1	?	26%	12%	/	16%	/
CC(=O)Nc1ccc(CCc2nc3ccccc3[nH]2)cc1	?	18%	7%	/	1%	-7%
Cc1ccc(NC(=O)C2CCCN(c3ncnc4c3nc3n4CCCCC3)C2)cc1Cl (centres undefined)	-28%	0%	-9%	/	-14%	-3%
CCc1ccc(NC(=O)c2cnn3ccccc23)cc1	?	0.11µM*	0.18µM*	1.8µM*	0.32µM*	0.34µM*
CC1(OC(=O)c2ccco2)C(=O)C2=COC(C3CC3)=CC2=C(Br)C1=O (centres undefined)	/	/	/	-6%	/	/
Cc1ccc(NC(=O)CSc2nc3ccccc3nc2Cc2ccccc2)c(C)c1	/	/	/	/	/	-2%
COc1cccc(NC(=O)Nc2nccc(C)n2)c1	?	0.56µM*	?	/	1.3µM*	1.2µM*
